Screening data (PubChem)
A selection: hits, their analogues and other compounds. The true share with any hit is near 7.9%.
MARV entry inh = qHTS for inhibitors of binding or entry into cells for Marburg Virus | Marburg virus pseudotyped entry inhibition, cell reporter | Potency, µM (highest dose often 37.8 µM), inactives show at the top dose activity change, negative = inhibition, actives largely listed as inhibitors | 300,000 compounds, 1.8% hits; calls by dose curve; tested in HEK293 cells; note: potency is the fitted concentration of half-maximal effect
LASV entry inh = qHTS for Inhibitors of binding or entry into cells for Lassa Virus; 300,000 compounds, 1.2% hits; Potency, µM (highest dose often 37.9 µM), for inactives: top-dose activity change, negative = inhibition, most hits filed as inhibitors; Lassa virus pseudotype entry inhibition, cell reporter; calls by dose curve; tested in HEK293 cells; note: potency is the fitted concentration of half-maximal effect; nearly all actives have a fitted effect of over 50% in size
HCMV antiviral = qHTS Assay for inhibitors of the human cytomegalovirus (HCMV); HFF cells, HCMV-luciferase reporter, 72 h; stronger effect = lower value; 410,000 compounds, 4.5% hits; AID 1259415, 2018; activity change, negative = inhibition, % at 57.5 µM; in the data active = activity change below about -60%; inconclusive = no clear call, values can overlap the other calls; inactive = above about -39%
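HFF cells seeded 16 h at 37C, treated with compounds, infected with luciferase-reporter HCMV at MOI 1 PFU/cell; luciferase read at 72 h post infection, normalized to buffer-only and Salinomycin controls.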
HCV inhibitor = qHTS Assay for Inhibitors of Hepatitis C Virus (HCV) | Huh7.5.1 HCVcc-Cre infection, luciferase reporter, 44 h | Potency, µM (top dose mostly 41.8 µM), for inactives: at the highest dose activity change, negative = inhibition, actives largely listed as inhibitors | AID 651820, 2012 | 340,000 compounds, 3.4% hits; active = well fitted inhibition curve with a large enough effect; inconclusive = small, poorly fitted or top-dose-only effect, or another doubt; inactive = no such curve, though single readings can be large or run the other way; note: potency is the fitted concentration of half-maximal effect
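Infectious HCV cell culture screen: compound-treated cells (1,000/well, pre-plated 4 h) are infected with HCVcc-Cre at roughly 0.5 moi and grown 44 h. Infection is quantified by luciferase signal after 15 min substrate incubation at room temperature.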
FMDV antiviral = High Throughput Screening for Foot and Mouth Disease Virus Antivirals; FMDV antiviral cell-based qHTS; Potency, µM (doses to about 57.9 µM), inactives show at the highest dose activity change, negative = inhibition, usual class: inhibitors; 410,000 compounds, 1.2% hits; calls by dose curve; tested in HEK293T cells; note: read-out not given here; potency is the fitted concentration of half-maximal effect; nearly all actives have a fitted effect of over 45% in size
Numbers without * were called inactive; ? = inconclusive; nt = no result given; [ ] = dose if it differs, or a comment. % is set by controls: 0 for no effect and ±100 for the full control effect.

SMILES	MARV entry inh	LASV entry inh	HCMV antiviral	HCV inhibitor	FMDV antiviral
O=C(c1ccco1)N1CCN(C(c2ccccn2)c2nnnn2C2CCCC2)CC1 (centres undefined)	2%	21%	-7	9%	nt
COc1ccc(CNC(=O)c2cc3c(=O)n(Cc4ccc(OC)cc4)ccc3nc2C)cc1	nt	-13%[46.1 µM]	-75*	nt	0%
O=C(OCc1c(F)cccc1Cl)c1cnc(Cl)c(Cl)c1	-6%[46.1 µM]	15%[46.1 µM]	-32	10µM*	-7%
COCCCNC(=O)c1sc2ncnc(N3CCc4ccccc4C3)c2c1C	8.2µM*	?	-11	?	?
COc1ccc(-c2cc(C(F)F)n3ncc(C(=O)Nc4cc(OC)ccc4OC)c3n2)cc1	-1%[46.1 µM]	3%[46.1 µM]	-9	nt	0%
CCOc1ccc(C(=O)NC2CC(=O)N(c3ccc4c(c3)OCCO4)C2)cc1 (centres undefined)	-16%	-15%	-24	?	-25%
Cc1nc(-c2ccccn2)nc(SCC(=O)c2ccc(F)cc2)c1Cl	nt	nt	?	?	-19%
O=C(N/N=C/c1cn(-c2cccs2)nc1-c1ccccc1)c1ccccc1Cl	?	?	-17	11µM*	6%
CCOc1ccccc1NC(=O)c1cnn2c(C(F)F)cc(-c3ccccc3)nc12	?	-1%[46.1 µM]	?	nt	-7%
N#CC1=C2N=C(N)c3ccccc3N2C2=C(C(=O)CCC2)C1c1cccc(Cl)c1 (centres undefined)	?	?	-70*	?	-3%
COC(=O)c1n[nH]n(-c2ccccc2)c1=O	0%[46.1 µM]	6%[46.1 µM]	-2	nt	-6%
COc1ccc(-c2nc(CSc3nncn4c3cc3sccc34)c(C)o2)cc1OC	nt	11%[46.1 µM]	?	nt	4%
Cc1ccc(NS(=O)(=O)c2cc(NC(=O)c3ccc4c(c3)NC(=O)CS4)ccc2C)c(C)c1	10µM*	?	?	11µM*	?
Cc1cc(C(=O)COC(=O)c2cccc(S(=O)(=O)N(C)C)c2)c(C)n1CC1CCCO1 (centres undefined)	-27%	-23%	-2	-17%	25%
CCOCCCNC(=O)c1ccc(-n2c(-c3ccccc3)cc3c2CCC(C)C3)cc1 (centres undefined)	nt	-1%[46.1 µM]	-93*	nt	-24%
CN1/C(=C\C(=O)C[n+]2ccc3ccccc3c2)C(C)(C)c2ccccc21	?	?	-97*	?	?
Cc1cc(Cl)ccc1NC(=O)CCC(=O)N/N=C/c1cccnc1	2%[46.1 µM]	16%[46.1 µM]	-68*	7%	6%
Cc1ccc(NC(=O)Cc2ccccc2F)cc1S(=O)(=O)N1CCCCCC1	nt	nt	-78*	11µM*	-11%
CCOC(=O)c1c(/N=C/N(C)C)sc(C=O)c1-c1ccccc1	-8%[46.1 µM]	8%	?	-11%	1%
COc1ccc(OC)c(C(=O)N2CCOc3ccc(C(C)(O)CN(C)C)cc3C2)c1 (centres undefined)	nt	nt	nt	nt	0%
CN1CCN(C(=O)/C=C/c2ccc([N+](=O)[O-])o2)CC1	nt	nt	-101*	?	-16%
CCOC(=O)c1c(C)oc2c1cc(O)c1ccccc12	-22%	11%	179	32µM*	43%
CCC1=Nc2cc(C(=O)NCc3ccco3)ccc2Sc2ccc(C)cc21	-21%	?	-75*	?	-22%
CCN(CC)CCNc1ncnc2c1[nH]c1ccc(OC)cc12	-3%	nt	nt	nt	nt
CCC(CO)NC(=O)C(=O)Nc1c2c(nn1-c1ccc(F)cc1)CSC2 (centres undefined)	nt	8%[46.1 µM]	-6	nt	-14%
COc1ccc(-c2cc(=O)c3cc(OC)ccc3o2)cc1	nt	nt	9	3%	34%
O=C(N/N=C/c1cn(-c2ccccc2)nc1-c1ccccc1)c1ccco1	-30%	-7%	-21	?	-18%
Cc1cccc(C)c1N/C=C/c1onc(C)c1[N+](=O)[O-]	-6%	7%	-15	24%	0%
COc1ccc(-c2nsc3c(N4CCCCC4)ncnc23)cc1	?	?	-83*	-16%	?
Cc1ccc(S(=O)(=O)N2CCc3ccccc3CC2)cc1	?	?	-78*	?	-3%
